# Laboratory results published in PubChem BioAssay (NCATS).
# Inconclusive results are not listed. A call without a number means that no potency is given here. Active and inactive are the calls of the source. Unless noted, calls come from the whole dose curve; as a rule, active = well fitted curve in the direction sought with a large enough effect; inconclusive = small, poorly fitted or top-dose-only effect, or another doubt; inactive = no such curve, though single readings can be large; an effect the other way counts as inactive or inconclusive.
# How the values were obtained:
# [1] = target: Mitogen-activated protein kinase 10 (Mus musculus) (UniProt Q61831); experiment: JNK3 AlphaScreen Assay (AID 530; active = well fitted curve in either direction with a large enough effect, not every such curve was filed as active;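 note: kinase came from lysate of stimulated human HepG2 cells; signal reports phosphorylation of biotinylated GST-cJun 1-79 at Ser73 with 10 µM ATP; series mostly up to about 57 µM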)
# How it was run: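 Compound titrations were preincubated 15 minutes at room temperature with substrate, antibody and pre-activated JNK3-containing HepG2 lysate. Reactions were started with 10 uM ATP and stopped with EDTA-containing bead buffer for AlphaScreen detection.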
# [2] = target: Cytochrome P450 3A4 (Homo sapiens) (UniProt P08684); experiment: qHTS Assay for Activators of Cytochrome P450 3A4 (AID 885); note: nearly all actives have a fitted effect of over 65% in size
# Sequence of Cytochrome P450 3A4 (Homo sapiens) (P08684 whole entry, looked up): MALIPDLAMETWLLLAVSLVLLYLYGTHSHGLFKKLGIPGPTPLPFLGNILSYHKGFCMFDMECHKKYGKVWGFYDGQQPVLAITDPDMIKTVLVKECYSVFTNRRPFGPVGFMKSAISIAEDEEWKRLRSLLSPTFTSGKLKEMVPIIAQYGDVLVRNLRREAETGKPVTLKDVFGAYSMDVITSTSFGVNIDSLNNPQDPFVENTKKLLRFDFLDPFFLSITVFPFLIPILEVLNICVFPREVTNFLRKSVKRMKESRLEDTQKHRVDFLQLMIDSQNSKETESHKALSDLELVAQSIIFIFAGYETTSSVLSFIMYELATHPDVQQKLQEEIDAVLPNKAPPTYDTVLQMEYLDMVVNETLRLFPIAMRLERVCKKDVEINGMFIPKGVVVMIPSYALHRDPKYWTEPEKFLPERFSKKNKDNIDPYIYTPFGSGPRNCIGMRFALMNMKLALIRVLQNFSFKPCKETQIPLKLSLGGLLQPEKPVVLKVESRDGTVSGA
# How it was run: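 20nM CYP3A4 + 25uM Luciferin-PPXE (=KM), 200mM KPO4; cpd 10 min RT; NADPH regen, 60 min RT; stop w/ detection buffer, 20 min; luminescence. Normalized to 57 uM ketoconazole.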
# [3] = target: Calcium and integrin-binding protein 1 (Homo sapiens) (UniProt Q99828); experiment: Primary qHTS for Identification of Calcium Integrin Binding Protein 1 (CIB1) Competitor (AID 1508620);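 note: GST tagged CIB1 binding a fluorescein labelled alphaIIb integrin peptide tracer; top concentration of the series differs between compounds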
# Sequence of Calcium and integrin-binding protein 1 (Homo sapiens) (Q99828 whole entry, looked up): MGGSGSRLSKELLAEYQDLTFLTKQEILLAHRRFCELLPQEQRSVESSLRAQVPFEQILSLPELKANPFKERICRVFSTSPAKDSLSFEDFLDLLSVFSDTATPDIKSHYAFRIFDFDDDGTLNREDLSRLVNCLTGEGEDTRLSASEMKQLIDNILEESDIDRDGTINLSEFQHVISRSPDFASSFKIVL
# How it was run: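 CIB1-GST (1 uM final) and compound incubated 15 min at room temperature before adding FITC-alphaIIb peptide tracer (100 nM final). Competition for binding read by fluorescence polarization (ex 480, em 540) after another 15 min at room temperature.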
# [4] = qHTS for Inhibitors of Ubiquitin-specific Protease USP2a Using CHOP2 as the Reporter: K633 Counterscreen (AID 652168); note: series mostly up to about 57 µM
# How it was run: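 Cell-free interference counterscreen without USP2a: compounds pinned into enzyme-free buffer (20 mM Tris pH 8, 2 mM beta-mercaptoethanol, 0.05% Chaps), then DiUb K48-4IQF substrate added (100 nM stock); fluorescence read kinetically, Ex 525/Em 598.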
# [5] = qHTS for Inhibitors of Ubiquitin-specific Protease USP2a Using CHOP2 as the Reporter: Cytotox Assay (AID 652170); note: series mostly up to about 46 µM; nearly all actives have a fitted effect of over 70% in size
# How it was run: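 HCT116 human colon cancer cells, 600 per well in DMEM with 10% FBS, exposed to compounds for 72 hr at 37 deg C. ATP measured by CellTiter-Glo luminescence, normalized to DMSO cells and no-cell background.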
# [6] = qHTS for Inhibitors of the vitamin D receptor (VDR): Hit Validation using a Texas Red Assay (AID 602201); note: potency is the fitted concentration of half-maximal effect
# How it was run: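 After a 2-hour room-temperature incubation, polarization of Texas-Red emission was read (Ex 595 nm/Em 615 nm). Final mix contained 7 nM Texas Red, 1.5 uM VDR-LBD and LG19078.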
smiles,measurement,setting,value
Cc1nc(NC2CCCCC2)c2nc(-c3ccccc3)n(CCN3CCCC3)c2n1,outcome,[1],inactive
same,Potency,[2],inactive
same,Potency,[3],inactive
Cc1cccc2c(C(=O)O)cc(Cl)nc12,outcome,[4],inactive
same,Potency,[5],inactive
same,Potency,[3],inactive
O=C(Nc1ccc(S(=O)(=O)Nc2nccs2)cc1)c1cccc2ccccc12,outcome,[4],inactive
same,Potency,[3],inactive
O=C(Cc1ccccc1)Nc1sc2c(c1C(=O)Nc1ccc(Cl)cc1)CCCC2,Potency,[6],4.47 µM (active)
same,Potency,[3],inactive
Cc1ccc(S(=O)(=O)Nc2cnccc2C(=O)Nc2ccc(-n3cncn3)cc2)cc1,outcome,[4],inactive
same,Potency,[3],inactive
CCCn1c(-c2ccc(F)cc2)nc2c(NCCN(C(C)C)C(C)C)nc(C)nc21,outcome,[1],inactive
same,Potency,[2],inactive
same,Potency,[3],inactive
CCCn1c(-c2ccc(F)cc2)nc2c(NCCCN(CC)CC)nc(C)nc21,outcome,[1],inactive
same,Potency,[2],inactive
same,Potency,[3],inactive
Cc1ccc(-c2cc(C(=O)Nc3cccc(Cl)c3)c3ccccc3n2)cc1C,outcome,[4],inactive
same,Potency,[3],inactive
CCN(CC)CCCCn1c(-c2ccccc2)nc2c(NC3CCCCC3)nc(C)nc21,outcome,[1],inactive
same,Potency,[2],inactive
same,Potency,[3],inactive
CCCn1c(-c2ccc(F)cc2)nc2c(NCCCN(CCO)CCO)nc(C)nc21,outcome,[1],inactive
same,Potency,[2],inactive
same,Potency,[3],inactive
CCN1CCCC1Cn1c(-c2ccccc2)nc2c(N3CCOCC3)nc(C)nc21 (stereo not given),outcome,[1],inactive
same,Potency,[2],inactive
same,Potency,[3],inactive
Cc1nc(N2CCOCC2)c2nc(-c3ccccc3)n(CCN3CCOCC3)c2n1,outcome,[1],inactive
same,Potency,[2],inactive
same,Potency,[3],inactive
O=C(Nc1ccc(S(=O)(=O)Nc2nc(-c3ccccc3)cs2)cc1)c1ccc2ccccc2c1,outcome,[4],inactive
same,Potency,[3],inactive
CCCCNc1nc(C)nc2c1nc(-c1ccccc1)n2CCCN(CC)CC,outcome,[1],inactive
same,Potency,[2],inactive
same,Potency,[3],inactive
CCCn1c(-c2ccc(F)cc2)nc2c(N3CCC(N(C)C)C3)nc(C)nc21 (stereo not given),outcome,[1],inactive
same,Potency,[2],inactive
same,Potency,[3],inactive
Cc1nc(N2CCOCC2)c2nc(-c3ccccc3)n(CCCN3CCCCC3C)c2n1 (stereo not given),outcome,[1],inactive
same,Potency,[2],inactive
same,Potency,[3],inactive
O=C(Nc1nc(-c2ccccc2)cs1)c1ccncc1NS(=O)(=O)c1ccc(N2CCCC2=O)cc1,outcome,[4],inactive
same,Potency,[3],inactive
